From ChEMBL document CHEMBL4888484, “Replenishing the malaria drug discovery pipeline: Screening and hit evaluation of the MMV Hit Generation Library 1 (HGL1) against asexual blood stage Plasmodium falciparum ,using a nano luciferase reporter read-out” (2022)
The campaign covered roughly 150,000 compounds. About 540 (0.36%) showed an effect of 50% or more. For the sample, strong results were picked, then their nearest neighbours and some compounds at random.

System: Plasmodium falciparum
Test: Primary screen in NF54 nanoGlo assay, in single point, at 2uM, 72h; a lower Z score goes with more inhibition
Format: functional, Erythrocyte
Conditions: timepoint 72 hour

Structure (SMILES)	% Inhibition [%]	Z score
c1ccc(-c2cc([C@@H]3NCCc4[nH]cnc43)on2)cc1	-4	0.56
Cc1cccc2c1OCC[C@@H]2NCc1cnn(C(C)C)c1	0	0
CC(C)Cn1c(CC2(CC(=O)NC3CCOCC3)CCCC2)nc2cccnc21	-12	1.81
Cc1nnc(-c2ccc3ccn(CC(=O)Nc4ccc(F)c(Cl)c4)c3c2)o1	85	-10.55
NC(=O)[C@@H]1CCCN1C(=O)c1ccnc(OC2CCCCC2)c1	53	0.89
O=C(Cn1nc(-n2cccn2)ccc1=O)NCc1ccco1	-7	1.27
Cc1nc(O)cc(CN2CCCCC2)n1	-11	1.95
FC(F)Oc1ccc(-c2c[n+](-c3cccc(C(F)(F)F)c3)c3n2CCCCC3)cc1	39	-3.9
CCCCn1c(NC(=O)c2ccccc2Cl)c(S(=O)(=O)c2ccccc2)c2nc3ccccc3nc21	-7	0.7
OCC1(CN2CCCC2)CCN(Cc2ccc(Cl)cc2)CC1	2	-0.36
CC(C)(C)c1cc(CN2CCN(S(N)(=O)=O)CC2)n[nH]1	72	-0.86
COc1ccc2c(O)c(C(=O)NCCN(C)C)cnc2c1	-7	0.96
C[C@H](Nc1ncc(C(F)(F)F)cc1Cl)C(N)=O	-10	1.96
O=C(Nc1[nH]c(=O)ncc1F)c1cc(F)c(F)cc1Br	91	-7.85
NC(=O)Cc1ccc(Cl)cc1Cl	-10	1.37
Cc1cnccc1NCCNC1CCN(c2ccc3c(c2)CCC3)CC1	85	-13.14
COCCCN(Cc1ccc(C(O)(c2ccc(OC)cc2)c2ccc(OC)cc2)o1)Cc1ccccc1OC	3	-0.38
CC12CN(S(=O)(=O)c3ccccc3)C3(C(=O)O)CC1CCC23C (stereo unspecified)	6	-0.98
O=C(CN1CCCCC1)Nc1cc(C2CC2)nn1-c1ccccc1	1	-0.24
O=C1CC[C@H](C(=O)N2CCCCO2)CN1CCN1CCOCC1	-15	1.87
CC(C)CNC(=O)CS(=O)(=O)Cc1ccccc1	-6	1.18
CCN1CCN([C@H]2CCN(c3cc(Cl)ccc3C#N)C2)CC1	-9	1.34
Cc1ccc2c(c1)CCCN2C(=O)c1ccoc1	4	-0.72
CCOC(=O)NCCC(=O)NCCC[C@H]1CCCCO1	-4	0.49
CNC(=O)[C@@H]1C[C@@H](NCc2ccc(C(F)(F)F)cc2)CN1CC(c1ccccc1)c1ccccc1	2	-0.22
CCn1nc(-c2ccc(OC)cc2F)cc1C(=O)NCCN1CCCCC1	-17	2.1
CC[C@H](Oc1ccccc1C)c1nnc(C2(c3ccccc3)CC2)o1	-15	1.76

Structure (SMILES)	% Inhibition [%]	Z score
NC(=O)c1ccccc1NC(=O)C1CCN(c2cc(C3CC3)ncn2)CC1	57	-10.93
CS(=O)(=O)N1CCN(S(=O)(=O)N2CCN(c3ccccc3Cl)CC2)CC1	5	-0.74
Cn1cnc2c1CCN(C[C@H](O)c1ccccc1Cl)C2	0	0.04
Cc1ccc(-c2cc(C(=O)N(Cc3cccs3)[C@H]3CCS(=O)(=O)C3)no2)cc1F	-11	2.15
COc1ccc2c(/C=C/c3cc[n+](C)cc3)cn(Cc3ccccc3)c2c1	68	-6.36
CC[C@@H](CNc1cc(NC2CC2)ncn1)C(=O)O	-7	1.58
CC(C)C(=O)NCC(=O)N1CC[C@@]2(CCCN(CCCc3ccccc3)C2)C1	-7	1.41
Cc1nn(-c2nc3ccccc3s2)c(O)c1C(c1ccc(Cl)c(Cl)c1)c1c(C)nn(-c2nc3ccccc3s2)c1O	-10	0.88
CCN(CC)c1ccc(CNC(=O)[C@H](C)c2c(C)noc2C)cc1F	-12	1.74
COc1cc(NC(C)(C)CN2CCOCC2)ncn1	-11	0.99
COc1ccc(Cn2c(C)c(C3=CCN(S(=O)(=O)c4cc(C)c(C)cc4C)CC3)c3ccccc32)cc1	0	0.05
COc1ccc2cc3n(c2c1)C[C@@](C)(C(=O)NC1CCCC1)N(Cc1ccc(F)cc1)C3=O	73	-1.23
Cc1cc(C)c(NC(=O)OCc2cccc3cccnc23)c(C)c1	88	-13.23
Cn1cccc1CNc1nnc([C@@H]2CCCO2)o1	-5	0.81
CCc1ncc(NC(=O)c2coc(-c3ccccc3)n2)cn1	-21	2.66
CCN1CCN(C2CCN(Cc3c[nH]c4ccccc34)CC2)CC1	5	-0.83
CCN1CCN(c2c(CN(C(=O)Nc3cccc(F)c3)C(C)C)c(C)nn2-c2cccc(F)c2)CC1	3	-0.41
CCn1c(N2CCC[C@H](C(=O)NCc3cccc(Cl)c3)C2)cc(=O)n(C)c1=O	-20	3.09
O=C(O)c1cc(NS(=O)(=O)c2cc(F)ccc2F)ccc1N1CCCCCC1	-4	0.67
CC1CCN(C(=O)[C@H]2CCc3ncc(-c4ccc(F)cc4)n3C2)CC1	-7	1.27
Cc1cc(C)c(C(=O)N2C[C@H](F)C[C@H]2C(N)=O)o1	1	-0.13
Cc1ccccc1S(=O)(=O)N1CCN(c2c(C)n(-c3ccccc3)c(=O)n(C)c2=O)CC1	36	-0.1
Cc1nn(C(C)C)c(C)c1CN(C)C(=O)c1cc(C#N)c[nH]1	0	-0.07
CN(C)c1ccc(NC(=O)Cc2cnn(-c3ccccc3)c2)cn1	-12	1.6
CC1CC(N)CCN1C(=O)c1cccc(-c2noc(C3CC3)n2)c1 (stereo unspecified)	56	0.5
Cc1cccn(CC(=O)N2CCC(=O)[C@@H](C)C2)c1=O	2	-0.36
